Data: the supplement of paper PMC6555819

Legend:
Experiment in all cases: PBM binding z-score (relative to random genomic background probes); higher = stronger binding; sequences stand for … in GC…GCGATTGACAGCGTAGAATGAAGG
[1] = test system: FXR:RXRa (NR concentration 270 nM, RXRa partner concentration 90 nM)
Summary of the method: (§1)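 On custom Agilent 4×180K arrays, double-stranded probes with 34-nt variable regions carried direct-repeat seeds, single-nucleotide variants, half-site ablations or random human genomic background. Ligand-free nuclear receptor dimers were applied for 1 h, and binding was read with antibodies against each partner (one per run). Binding z-scores come from regression-normalized fluorescence, with the random background probes as reference.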

[2] = test system: LXRa:RXRa (NR concentration 270 nM, RXRa partner concentration 90 nM)
Summary of the method: as §1

[3] = test system: LXRa homodimer (NR concentration 270 nM)
Summary of the method: as §1

[4] = test system: LXRb:RXRa (NR concentration 270 nM, RXRa partner concentration 90 nM)
Summary of the method: as §1

[5] = test system: LXRb homodimer (NR concentration 270 nM)
Summary of the method: as §1

[6] = test system: PPARa:RXRa (NR concentration 270 nM, RXRa partner concentration 90 nM)
Summary of the method: as §1

[7] = test system: PPARg:RXRa (NR concentration 180 nM, RXRa partner concentration 90 nM)
Summary of the method: as §1

[8] = test system: PPARg:RXRa 270nM:90nM, anti-RXR (NR concentration 270 nM, RXRa partner concentration 90 nM)
Summary of the method: as §1

[9] = test system: PPARg:RXRa 30nM:10nM, anti-RXR (NR concentration 30 nM, RXRa partner concentration 10 nM)
Summary of the method: as §1

[10] = test system: PPARg:RXRa 90nM:30nM, anti-RXR (NR concentration 90 nM, RXRa partner concentration 30 nM)
Summary of the method: as §1

[11] = test system: PPARg:RXRa DBDmut IVT, anti-RXR (DBD mutation: RXRa K156A/R161A, NR concentration 270 nM, RXRa partner concentration 90 nM)
Summary of the method: as §1

[12] = test system: PPARg:RXRa IVT, anti-PPARg (NR concentration 270 nM, RXRa partner concentration 90 nM)
Summary of the method: as §1

[13] = test system: PPARg DBDmut:RXRa IVT, anti-PPARg (DBD mutation: PPARg1 K132A/R137A, NR concentration 270 nM, RXRa partner concentration 90 nM)
Summary of the method: as §1

[14] = test system: PPARg DBDmut IVT, anti-PPARg (DBD mutation: PPARg1 K132A/R137A, NR concentration 270 nM)
Summary of the method: as §1

[15] = test system: PPARg homodimer (NR concentration 180 nM)
Summary of the method: as §1

[16] = test system: PXR:RXRa (NR concentration 270 nM, RXRa partner concentration 90 nM)
Summary of the method: as §1

[17] = test system: PXR homodimer (NR concentration 270 nM)
Summary of the method: as §1

[18] = test system: RARa:RXR (NR concentration 270 nM, RXRa partner concentration 90 nM)
Summary of the method: as §1

[19] = test system: RARa homodimer (NR concentration 270 nM)
Summary of the method: as §1

[20] = test system: RARb:RXRa (NR concentration 270 nM, RXRa partner concentration 90 nM)
Summary of the method: as §1

Sequence | PBM binding z-score [1] | PBM binding z-score [2] | PBM binding z-score [3] | PBM binding z-score [4] | PBM binding z-score [5] | PBM binding z-score [6] | PBM binding z-score [7] | PBM binding z-score [8] | PBM binding z-score [9] | PBM binding z-score [10] | PBM binding z-score [11] | PBM binding z-score [12] | PBM binding z-score [13] | PBM binding z-score [14] | PBM binding z-score [15] | PBM binding z-score [16] | PBM binding z-score [17] | PBM binding z-score [18] | PBM binding z-score [19] | PBM binding z-score [20]
GCGACCGGGGCAAAGCAGGTTACCATAAGGTTGG | 0.264 | 0.812 | -0.366 | 0.0322 | -1.28 | 1.42 | 0.709 | 0.611 | -0.666 | -0.143 | 1.27 | 1.24 | -1.18 | -1.17 | 0.243 | 0.857 | -0.433 | 1.31 | -0.661 | 1.65
CCGACTGGGGAAAAGGTTACCATACTCAGTACGA | 0.132 | 0.716 | -0.0897 | 1.29 | -0.67 | 3.82 | 6.95 | 7.47 | 6.02 | 8.23 | 0.816 | 2.89 | -0.258 | -0.129 | 1.18 | 0.978 | -0.181 | 1.8 | 0.0679 | 1.59
TCGAGTAGGTTGCCAATGGGGCATTCAGCTTTCT | -0.454 | -0.408 | -0.785 | -0.313 | -0.788 | -0.0635 | -0.86 | 0.227 | 0.337 | 0.314 | 0.771 | 0.26 | -0.582 | -1.2 | -1.09 | -0.544 | -1.13 | -0.717 | -1.42 | -0.201
CCTTACGGGTCACGCGGTTATAGCACGACGAGCG | 6.26 | 4.51 | 0.11 | 3.64 | 0.0354 | 5.65 | 6.07 | 6.24 | 2.58 | 4.96 | 4.11 | 4.96 | 0.683 | 0.817 | 1.05 | 3.53 | -0.0866 | 4.59 | 0.82 | 4.33
TCTTGTATATCAACAGGAGGTTAAGAAAGATCGA | 0.413 | 1.42 | 0.536 | 1.16 | 0.307 | 1.29 | 0.477 | 1.5 | 3.07 | 2.27 | 1.71 | 0.652 | 1.56 | 1.04 | 0.679 | 1.2 | 0.265 | 1.32 | 0.86 | 0.806
GCGGCTGGGGCAAAGCAGGTTACCATAAGGTTGG | 0.63 | 0.104 | -0.673 | 0.159 | -0.912 | 0.636 | 0.139 | -0.304 | -0.825 | -0.577 | 0.344 | 0.597 | -2.01 | -1.49 | -0.191 | 0.338 | -0.584 | 0.776 | -1.18 | 1.07
CCGAATGGGGCAAAGGTTACCATACTCAGTACGA | 1.99 | 1.85 | 0.278 | 2.51 | -0.456 | 4.58 | 9.1 | 7.67 | 7.02 | 7.87 | 2.16 | 4.5 | 0.22 | 0.313 | 1.22 | 2.57 | 0.114 | 3.86 | 0.85 | 2.46
CGAACTAGGTCATTGACAGGACGGTGAATAGTAA | 4.57 | 2.37 | 0.115 | 1.47 | -0.0948 | 4.67 | 7.41 | 6.31 | 3.36 | 5.61 | 8.29 | 8.22 | 1.89 | 0.528 | 0.985 | 1.12 | -0.168 | 1.81 | 0.0523 | 3.63
CGTCCAAGGTCAAAGATCAGTGAAGAGATGACGG | 6.99 | 5.44 | 0.528 | 4.2 | 1.25 | 5.75 | 6.08 | 6.43 | 3.08 | 5.64 | 3.3 | 3.88 | 0.698 | -0.108 | 2.98 | 4.59 | 1.01 | 5.63 | 1.03 | 5.16
ACAGACAGGTGATGAAGGTAACTCGGGCTATCAT | -0.17 | 0.107 | -0.351 | -0.291 | -0.168 | 0.0611 | 0.471 | -0.0859 | -0.0607 | -0.242 | 0.382 | 0.0218 | -0.282 | -0.148 | 0.503 | -0.0935 | 0.344 | 0.209 | 0.291 | 0.263
ACTCGGAGGACTAAGGTCAGAGCTACGCCAGTGA | 1.93 | 1.78 | 0.464 | 1.49 | -0.00791 | 2.52 | 1.93 | 2.96 | 0.578 | 2.41 | -0.123 | 0.778 | -0.0206 | -0.832 | 1.27 | 1.8 | 0.241 | 2.92 | -0.326 | 2.88
CTCGAAAGGTCGGTTGAGGTTAGTATACGGATAA | 3.06 | 2.88 | 0.205 | 1.97 | 0.0146 | 2.81 | 0.316 | 1.21 | 0.186 | 0.845 | -0.0127 | 0.923 | 0.234 | -0.683 | 1.47 | 4.96 | 0.435 | 3.04 | 0.202 | 3.06
GCGACTGGGGCATCAGCAGGTTCCCATAACTTAA | -0.761 | -0.491 | -0.648 | 0.0504 | -1.52 | 0.27 | 0.29 | 0.35 | -0.948 | -0.176 | 3.91 | 2.88 | -0.996 | -0.982 | -0.276 | -0.549 | -0.571 | -0.272 | -0.565 | 0.421
TGATATAGGTAATACAGGTGAAAGTCGGCATCTA | 0.306 | 0.701 | 0.521 | 0.418 | 0.00189 | 2.16 | 2.39 | 2.3 | 1.33 | 2.05 | 4.32 | 4.45 | 1.57 | 1.13 | 1.38 | 0.409 | 0.476 | 0.69 | 0.77 | 0.624
